# Data as given in PubChem BioAssay (EPA / NIEHS).
# Calls of active or inactive are those of the source. Rule for the calls: active = hit-call score of the fitted dose curve at least 0.9, where 1 is the maximum; inactive = score below 0.9.
# What was measured:
# [1] = molecular target: Paired box protein Pax-6 (Homo sapiens) (UniProt P26367); test: ATG_Pax6_CIS: Attagene CIS-FACTORIAL HepG2 Assay for human Paired Box 6 (PAX6) (AID 2282956); conditions: HepG2 CIS-FACTORIAL PAX6 reporter transcription, RNA readout; actives raise or lower the signal
# Summary of the method: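 DMSO-referenced bidirectional fits of reporter mRNA fluorescence; HepG2 with transient cis-promoter MRTUs, 24 h post-dose, RT-PCR plus capillary electrophoresis detection.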
# [2] = ATG_PXRE_CIS: Attagene CIS-FACTORIAL HepG2 Assay for human Pregnane X Receptor Element (PXRE) (AID 2282957); conditions: HepG2 Attagene CIS-FACTORIAL PXRE reporter, mRNA; actives raise or lower the signal
# Summary of the method: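 After a 24 h chemical incubation, total RNA from transfected HepG2 cells was reverse-transcribed and reporter cDNA amplified, FAM-labeled, HpaI-digested and sized by capillary electrophoresis. DMSO served as baseline for bidirectional curve fitting.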
# [3] = ATG_RORE_CIS: Attagene CIS-FACTORIAL HepG2 Assay for human RAR-related Orphan Receptor Element (RORE) (AID 2282959); conditions: HepG2 Attagene cis-factorial RORE reporter, mRNA; actives raise or lower the signal
# Summary of the method: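 Transient MRTU transfection of human HepG2 liver cells (FuGene 6); 24 h compound exposure; TriZol RNA, oligo(dT) RT, PCR, FAM labeling, HpaI cut, CE fragment analysis. DMSO = negative control/baseline.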
# [4] = ATG_Sox_CIS: Attagene CIS-FACTORIAL HepG2 Assay for human SRY-box transcription factor (SOX) (AID 2282960); conditions: HepG2 Attagene cis-factorial SOX reporter, mRNA; actives raise or lower the signal
# Summary of the method: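 Endogenous factor activity in human liver HepG2 cells carrying transfected cis-regulated reporter units. RNA taken 24 h post-dose, reverse-transcribed, PCR-amplified and sized by capillary electrophoresis. Gain or loss of signal fitted relative to DMSO.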
# [5] = ATG_SREBP_CIS: Attagene CIS-FACTORIAL HepG2 Assay for human Sterol Regulatory Element Binding (SREBP) (AID 2282962); conditions: HepG2 Attagene cis-factorial SREBP reporter, mRNA; actives raise or lower the signal
# Summary of the method: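 In this cis-format assay, HepG2 liver cells express reporters controlled by promoter elements responsive to native transcription factors. Exposure lasts 24 h; reporter mRNA fluorescence from capillary electrophoresis gives the signal, fitted bidirectionally against DMSO.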
# [6] = molecular target: Signal transducer and activator of transcription 3 (Homo sapiens) (UniProt P40763); test: ATG_STAT3_CIS: Attagene CIS-FACTORIAL HepG2 Assay for human Signal Transducer and Activator of Transcription 3 (STAT3) (AID 2282963); conditions: HepG2, Attagene cis-factorial STAT3 reporter transcription; actives raise or lower the signal
# Summary of the method: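 Readout: fluorescent reporter mRNA fragments resolved by capillary electrophoresis. Setup: HepG2 transfected with MRTUs reporting endogenous transcription-factor activity, dosed 24 h. Gain or loss of signal fitted bidirectionally against DMSO control.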
# [7] = ATG_TA_CIS: Attagene CIS-FACTORIAL HepG2 Assay for human TA Basal Promoter (AID 2282964); conditions: HepG2 Attagene CIS-factorial TA basal promoter reporter; actives raise or lower the signal
# Summary of the method: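 Multiplexed mRNA reporter assay, HepG2, 24 h. Reporter cDNA amplified, 6-FAM primer-extended, HpaI-cut, CE-sized; DMSO = negative control and baseline.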
# [8] = ATG_TCF_b_cat_CIS: Attagene CIS-FACTORIAL HepG2 Assay for human T-Cell-Factor with beta-catenin (TCF/b-cat) (AID 2282965); conditions: HepG2 TCF/beta-catenin cis-reporter transcription, actives raise or lower the signal
# Summary of the method: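 Cells of the HepG2 line carry transiently transfected reporter units whose promoters respond to endogenous factors. Twenty-four hours post-dosing, reporter mRNA induction is measured by fluorescent RT-PCR and capillary electrophoresis, with DMSO as baseline.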
# [9] = molecular target: Transcription factor Sp1 (Homo sapiens) (UniProt P08047); test: ATG_Sp1_CIS: Attagene CIS-FACTORIAL HepG2 Assay for human Specificity Protein 1 (Sp1) (AID 2282961); conditions: HepG2 Sp1 cis-reporter transcription, actives raise or lower the signal
# Summary of the method: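 Transient MRTU-transfected HepG2, 24 h compound exposure. Total RNA → oligo(dT) RT → PCR of reporter → 6-FAM primer extension → HpaI digest → CE. Endpoint fitted both directions vs DMSO.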
# [10] = ATG_PPRE_CIS: Attagene CIS-FACTORIAL HepG2 Assay for human Peroxisome Proliferator-activated Response Element (PPRE) (AID 2282958); conditions: HepG2 PPRE cis-element reporter, Attagene transcription factor profiling; actives raise or lower the signal
# Summary of the method: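 HepG2, transient MRTU transfection (cis promoter elements, endogenous TFs). 24 h dosing. RNA → oligo(dT) RT → PCR → 6-FAM primer extension → HpaI digest → CE. Bidirectional fit vs DMSO.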
# Chain of Transcription factor Sp1 (Homo sapiens) (P08047 whole entry, looked up): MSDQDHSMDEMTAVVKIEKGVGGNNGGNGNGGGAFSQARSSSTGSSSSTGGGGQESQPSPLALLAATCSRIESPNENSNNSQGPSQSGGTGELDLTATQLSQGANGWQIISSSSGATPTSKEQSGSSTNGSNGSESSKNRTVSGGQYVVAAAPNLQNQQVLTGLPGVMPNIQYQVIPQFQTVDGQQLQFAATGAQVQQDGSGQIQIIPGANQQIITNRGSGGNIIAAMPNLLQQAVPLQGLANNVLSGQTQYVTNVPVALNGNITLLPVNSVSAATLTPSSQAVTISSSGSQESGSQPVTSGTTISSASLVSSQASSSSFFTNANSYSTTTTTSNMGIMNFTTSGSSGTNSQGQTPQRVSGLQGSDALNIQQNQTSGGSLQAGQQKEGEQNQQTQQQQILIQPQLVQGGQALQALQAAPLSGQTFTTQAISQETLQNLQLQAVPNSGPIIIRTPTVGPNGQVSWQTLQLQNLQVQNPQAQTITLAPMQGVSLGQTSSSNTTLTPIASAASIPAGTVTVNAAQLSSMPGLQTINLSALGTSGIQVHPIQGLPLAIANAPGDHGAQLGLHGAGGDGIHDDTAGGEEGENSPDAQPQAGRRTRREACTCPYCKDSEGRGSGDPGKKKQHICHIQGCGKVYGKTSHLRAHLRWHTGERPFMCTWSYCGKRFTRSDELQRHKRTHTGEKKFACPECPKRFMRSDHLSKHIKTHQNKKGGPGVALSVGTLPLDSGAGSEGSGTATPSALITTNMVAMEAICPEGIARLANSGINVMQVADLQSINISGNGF
# Chain of Paired box protein Pax-6 (Homo sapiens) (P26367 whole entry, looked up): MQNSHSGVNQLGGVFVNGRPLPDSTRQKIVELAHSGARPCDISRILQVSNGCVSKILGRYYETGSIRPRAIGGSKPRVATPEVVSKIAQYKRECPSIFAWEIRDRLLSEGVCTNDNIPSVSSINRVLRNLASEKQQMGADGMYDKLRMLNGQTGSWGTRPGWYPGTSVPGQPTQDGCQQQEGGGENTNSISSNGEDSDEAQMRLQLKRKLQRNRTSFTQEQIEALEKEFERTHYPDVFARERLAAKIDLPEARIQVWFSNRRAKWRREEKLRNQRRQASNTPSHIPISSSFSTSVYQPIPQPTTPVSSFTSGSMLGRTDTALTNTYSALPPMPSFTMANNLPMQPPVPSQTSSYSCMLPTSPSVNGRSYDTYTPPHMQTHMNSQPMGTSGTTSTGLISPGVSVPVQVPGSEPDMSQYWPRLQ
# Chain of Signal transducer and activator of transcription 3 (Homo sapiens) (P40763 whole entry, looked up, the tested form may be a part): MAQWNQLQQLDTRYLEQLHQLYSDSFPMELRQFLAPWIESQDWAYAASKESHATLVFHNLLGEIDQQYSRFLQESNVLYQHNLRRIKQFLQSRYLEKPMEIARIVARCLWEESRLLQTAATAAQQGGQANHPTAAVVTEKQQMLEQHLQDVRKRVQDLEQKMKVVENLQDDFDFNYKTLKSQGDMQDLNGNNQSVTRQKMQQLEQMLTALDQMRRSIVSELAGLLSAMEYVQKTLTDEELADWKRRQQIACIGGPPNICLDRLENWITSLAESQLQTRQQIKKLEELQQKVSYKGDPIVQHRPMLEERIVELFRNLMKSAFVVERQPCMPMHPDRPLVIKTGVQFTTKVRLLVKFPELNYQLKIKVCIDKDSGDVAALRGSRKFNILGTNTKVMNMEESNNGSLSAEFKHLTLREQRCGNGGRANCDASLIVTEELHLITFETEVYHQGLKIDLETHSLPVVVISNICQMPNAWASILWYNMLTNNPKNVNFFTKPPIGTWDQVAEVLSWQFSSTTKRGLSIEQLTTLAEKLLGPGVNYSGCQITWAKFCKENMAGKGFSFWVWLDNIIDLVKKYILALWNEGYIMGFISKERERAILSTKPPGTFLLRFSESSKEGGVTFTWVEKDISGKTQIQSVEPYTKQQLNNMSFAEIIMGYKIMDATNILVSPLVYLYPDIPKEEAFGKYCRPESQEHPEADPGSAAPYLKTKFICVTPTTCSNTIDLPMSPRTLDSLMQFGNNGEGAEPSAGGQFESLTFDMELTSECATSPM
compound,measurement,setting,value
O=c1[nH]c(=O)c2[nH]c(=O)[nH]c2[nH]1,outcome,[1],inactive
same,outcome,[2],inactive
same,outcome,[3],inactive
same,outcome,[4],inactive
same,outcome,[5],inactive
same,outcome,[6],inactive
same,outcome,[7],inactive
same,outcome,[8],inactive
CCN(CC)c1ccc(C(=O)c2ccccc2C(=O)O)c(O)c1,outcome,[1],inactive
same,AC50,[2],1.09 µM (active)
same,outcome,[3],inactive
same,outcome,[4],inactive
same,outcome,[5],inactive
same,outcome,[6],inactive
same,outcome,[7],inactive
same,outcome,[8],inactive
O=C1C(N(CO)C(=O)NCO)N(CO)C(=O)N1CO (centres undefined),outcome,[1],inactive
same,outcome,[2],inactive
same,outcome,[3],inactive
same,outcome,[4],inactive
same,outcome,[9],inactive
same,outcome,[6],inactive
same,outcome,[7],inactive
same,outcome,[8],inactive
Cc1ccc2oc(=O)ccc2c1,outcome,[1],inactive
same,outcome,[2],inactive
same,outcome,[9],inactive
same,outcome,[5],inactive
same,outcome,[6],inactive
same,outcome,[7],inactive
same,outcome,[8],inactive
N=c1ccn2c(n1)O[C@H]1[C@H](O)[C@@H](CO)O[C@H]12,outcome,[1],inactive
same,outcome,[2],inactive
same,outcome,[3],inactive
same,outcome,[4],inactive
same,outcome,[9],inactive
same,outcome,[6],inactive
same,outcome,[7],inactive
same,outcome,[8],inactive
CC(C)C1=CC2=CC[C@@H]3[C@](C)(CCC[C@@]3(C)C(=O)O)[C@H]2CC1,AC50,[1],71.2 µM (active)
same,AC50,[2],1.33 µM (active)
same,AC50,[3],43.1 µM (active)
same,AC50,[4],169 µM (active)
same,AC50,[5],25.9 µM (active)
same,outcome,[6],inactive
same,AC50,[7],89.6 µM (active)
same,outcome,[8],inactive
OCCN(CCO)c1ccccc1,outcome,[1],inactive
same,outcome,[2],inactive
same,outcome,[4],inactive
same,outcome,[5],inactive
same,outcome,[6],inactive
same,outcome,[7],inactive
same,outcome,[8],inactive
CC(C)CC(O)Cc1ccccc1 (centres undefined),outcome,[1],inactive
same,AC50,[2],71.6 µM (active)
same,outcome,[3],inactive
same,outcome,[4],inactive
same,outcome,[5],inactive
same,outcome,[6],inactive
same,outcome,[7],inactive
same,outcome,[8],inactive
C[C@]12CCC(=O)C=C1CC[C@@H]1[C@@H]2C(=O)C[C@@]2(C)[C@H]1CC[C@]2(O)C(=O)CO,outcome,[1],inactive
same,AC50,[2],39.5 µM (active)
same,outcome,[3],inactive
same,outcome,[9],inactive
same,outcome,[5],inactive
same,outcome,[6],inactive
same,outcome,[8],inactive
c1ccc2c(c1)ccc1ncccc12,outcome,[1],inactive
same,AC50,[2],25.3 µM (active)
same,outcome,[3],inactive
same,outcome,[4],inactive
same,outcome,[5],inactive
same,outcome,[6],inactive
same,outcome,[7],inactive
same,outcome,[8],inactive
CCCCC(CC)CCC(CC(C)C)OS(=O)(=O)O (centres undefined),outcome,[1],inactive
same,AC50,[2],27.2 µM (active)
same,outcome,[3],inactive
same,outcome,[4],inactive
same,outcome,[5],inactive
same,outcome,[6],inactive
same,outcome,[7],inactive
same,outcome,[8],inactive
SCCc1cnccn1,outcome,[1],inactive
same,AC50,[2],78.1 µM (active)
same,outcome,[3],inactive
same,outcome,[9],inactive
same,outcome,[5],inactive
same,outcome,[6],inactive
same,outcome,[8],inactive
c1ccc2c(c1)ccc1cc3c(ccc4ccccc43)cc12,outcome,[1],inactive
same,outcome,[2],inactive
same,outcome,[3],inactive
same,outcome,[9],inactive
same,outcome,[5],inactive
same,outcome,[6],inactive
same,outcome,[8],inactive
Nc1nc2ccccc2[nH]1,outcome,[1],inactive
same,outcome,[2],inactive
same,outcome,[4],inactive
same,outcome,[9],inactive
same,outcome,[5],inactive
same,outcome,[6],inactive
same,outcome,[7],inactive
same,outcome,[8],inactive
Nc1ccc(N)c(Cl)c1,AC50,[1],52.9 µM (active)
same,AC50,[2],8.87 µM (active)
same,outcome,[4],inactive
same,outcome,[9],inactive
same,AC50,[5],43.7 µM (active)
same,outcome,[6],inactive
same,outcome,[7],inactive
same,outcome,[8],inactive
CCOC(=O)Cc1cccc2ccccc12,outcome,[1],inactive
same,AC50,[2],71.7 µM (active)
same,outcome,[4],inactive
same,outcome,[9],inactive
same,outcome,[5],inactive
same,outcome,[6],inactive
same,outcome,[7],inactive
same,outcome,[8],inactive
CC(=O)[C@@]1(O)CC[C@H]2[C@@H]3C[C@H](C)C4=CC(=O)C=C[C@]4(C)[C@@]3(F)[C@@H](O)C[C@@]21C,outcome,[1],inactive
same,outcome,[2],inactive
same,outcome,[4],inactive
same,outcome,[5],inactive
same,outcome,[6],inactive
same,outcome,[7],inactive
same,outcome,[8],inactive
O=[N+]([O-])C1(Br)COCOC1,outcome,[1],inactive
same,outcome,[2],inactive
same,outcome,[3],inactive
same,AC50,[4],51.9 µM (active)
same,outcome,[5],inactive
same,outcome,[6],inactive
same,outcome,[7],inactive
same,AC50,[8],55.7 µM (active)
NCCCN1CCN(CCCN)CC1,outcome,[1],inactive
same,AC50,[2],53.7 µM (active)
same,outcome,[4],inactive
same,outcome,[9],inactive
same,outcome,[5],inactive
same,outcome,[6],inactive
same,outcome,[7],inactive
same,outcome,[8],inactive
CC1(C)O[C@@H]2C[C@H]3[C@@H]4C[C@H](F)C5=CC(=O)CC[C@]5(C)[C@H]4[C@@H](O)C[C@]3(C)[C@]2(C(=O)CO)O1,AC50,[2],22.8 µM (active)
same,outcome,[10],inactive
same,outcome,[3],inactive
same,outcome,[4],inactive
same,outcome,[9],inactive
same,outcome,[5],inactive
same,outcome,[6],inactive
same,outcome,[8],inactive
